Assay results from PubChem BioAssay (NCI).
This is part of a sample that, as a whole, favours compounds with a hit. Of some 83,000 tested, about 20% had one in any assay.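 Cell lines were cultured in 96-well plates, exposed to a single compound concentration, and assessed for percent growth 48 hours later.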 Unmarked numbers belong to inactive results. Calls of active or inactive are those of the source. How the source made its calls: active means growth percent below 10; inactive means the rest.

Tests used:
Assay in all cases: NCI-60 one-dose screen, 48 h (100 = growth as untreated, 0 = no growth, -100 = all killed)
Settings in all cases: 10 µM
DU-145 prostate = system: DU-145 prostate
K-562 leukemia = system: K-562 leukemia
MDA-MB-231 breast = system: MDA-MB-231 breast
RXF 393 renal = system: RXF 393 renal
SF-268 CNS = system: SF-268 CNS
SF-295 CNS = system: SF-295 CNS
SF-539 CNS = system: SF-539 CNS
UACC-257 melanoma = system: UACC-257 melanoma
M14 melanoma = system: M14 melanoma
HCT-15 colon = system: HCT-15 colon
HT29 colon = system: HT29 colon
SNB-75 CNS = system: SNB-75 CNS
SNB-19 CNS = system: SNB-19 CNS
U251 CNS = system: U251 CNS
PC-3 prostate = system: PC-3 prostate
SK-MEL-5 melanoma = system: SK-MEL-5 melanoma
UACC-62 melanoma = system: UACC-62 melanoma
LOX IMVI melanoma = system: LOX IMVI melanoma
SK-MEL-28 melanoma = system: SK-MEL-28 melanoma
MALME-3M melanoma = system: MALME-3M melanoma

Row | SMILES | growth (DU-145 prostate) | growth (K-562 leukemia) | growth (MDA-MB-231 breast) | growth (RXF 393 renal) | growth (SF-268 CNS) | growth (SF-295 CNS) | growth (SF-539 CNS) | growth (UACC-257 melanoma) | growth (M14 melanoma) | growth (HCT-15 colon) | growth (HT29 colon) | growth (SNB-75 CNS) | growth (SNB-19 CNS) | growth (U251 CNS) | growth (PC-3 prostate) | growth (SK-MEL-5 melanoma) | growth (UACC-62 melanoma) | growth (LOX IMVI melanoma) | growth (SK-MEL-28 melanoma) | growth (MALME-3M melanoma) [%]
1 | CC(C1=C(CN(C(=O)Cc2cn(-c3ccccc3)nc2-c2ccc(Cl)cc2)C(C)C)Cc2ccccc21)c1ccccn1 (stereo not given) | 81% | 43.4% | 60.2% | 86.7% | 74.5% | 75.2% | 87.2% | 67.3% | 64.7% | 54.2% | 32.9% | 80.7% | 76.9% | 67.6% | 41.7% | 46.1% | 63.6% | 69.2% | 91.9% | 
2 | Fc1ccc(C(c2ccc(F)cc2)C(Cl)Cl)cc1 | 104% | 91.2% | 92.4% | 86.9% | 110% | 105% | 106% | 111% | 103% | 104% | 97.7% | 96.1% | 101% | 103% | 92.2% | 101% | 106% | 96.3% | 101% | 
3 | Cc1ccc(C)c(COc2cc(NC(=O)c3ccc4c(c3)OCO4)ccc2N(C)S(C)(=O)=O)c1 | -40.5% (active) | 13.3% | -10.8% (active) | -1.01% (active) | 20.8% | -4.18% (active) | -7.46% (active) | 66.6% | -34.2% (active) | 11.2% | 5.29% (active) | 4.74% (active) | 18.3% | 12.9% | 26.8% | -42.5% (active) | 15.8% | 36% | 64.6% | 
4 | COc1cc(C2CC(c3ccccc3)=NN2C(C)=O)cc(OC)c1OC (stereo not given) | 49.3% | 36.9% | 75.3% | 55% | 46.2% | 7.61% (active) | 28.3% | 64% | 29.7% | 25.6% | 11.4% | -17.1% (active) | 49% | 27.7% | 37.3% | 35.3% | 44.6% | 41.7% | 59.3% | 
5 | CC1OC2CC(=O)OC2C2=C1C(=O)c1c(O)c3c(c(O)c1C2=O)C1CC(O)C3(O)C(C)O1 (stereo not given) | -94.9% (active) | 6.27% (active) | -16.3% (active) | -91.1% (active) | 1.92% (active) | 3.26% (active) | -84.2% (active) | -58.4% (active) | -76.7% (active) | -15.8% (active) | -15.9% (active) | -28.9% (active) | 4.68% (active) | -23.4% (active) | 7.91% (active) | -96.1% (active) | -76.5% (active) | -65.9% (active) | -51.5% (active) | 
6 | OCCn1cccn1 | 104% | 101% | 103% | 93.8% | 100% | 108% | 98.3% | 136% | 112% | 98.6% | 104% | 109% | 113% | 101% | 100% | 99% | 114% | 96.3% | 117% | 
7 | c1ccc(CCCCc2ccc3ccccc3n2)cc1 | 111% | 102% | 106% |  | 99% | 106% | 101% | 103% | 98.1% | 90.1% | 87.1% | 93.6% | 105% | 90.6% | 77.1% | 109% | 102% | 96.1% | 104% | 98.2
8 | O=C1OC(C(Cl)(Cl)Cl)OC1C(Cl)(Cl)Cl (stereo not given) | 101% | 91.3% | 103% | 116% | 103% | 98% | 115% | 92.5% | 99% | 109% | 105% | 104% | 102% | 104% | 86.8% | 107% | 95.3% | 97% | 107% | 
9 | O=C(O)Cc1ccc(O)c(O)c1 | 113% | 102% | 99.2% | 94.2% | 97.6% | 102% | 89.9% | 110% | 96.5% | 96.4% | 115% | 68.8% | 102% | 109% | 106% | 94.1% | 105% | 107% | 103% | 
10 | COc1cc(NC(=O)C2=C(N3CCOCC3)/C(=C/c3ccc(Cl)cc3)CC2)cc(OC)c1OC | 99.4% | 49.7% | 91.6% |  | 114% | 118% | 101% | 59.5% | 97.3% | 73% | 86% | 90.5% | 79.3% | 91.2% | 44.8% | 66.3% | 73.1% | 89.4% | 112% | 93.6
11 | Cc1ccc(C(=O)/C=C/c2ccccc2)s1 | 92% | 108% | 112% | 94.3% | 99% | 92.6% | 132% | 121% | 86.9% | 107% | 107% | 106% | 99.1% | 95.8% | 111% | 99.9% | 97.4% | 79.1% | 114% | 
12 | NS(=O)(=O)c1ccc(N2N=C(c3ccccc3)CCC2=O)cc1 | 182% | 85.1% | 112% | 110% | 176% | 99% | 102% | 96.5% | 100% | 109% | 98.6% | 108% | 94.7% | 104% | 105% | 105% | 106% | 108% | 120% | 
13 | O[C@@H]1CO[C@H]2[C@@H]1OC[C@@H]2O | 108% | 124% | 92.5% | 125% | 108% |  | 106% | 103% | 103% | 102% | 103% | 91.1% | 99.5% | 108% | 90% | 116% | 103% | 97% | 113% | 
14 | N#Cc1cnn(C(=O)c2nn(-c3ccc(Cl)cc3)cc2O)c1N | 34.9% | -17.5% (active) | 38.5% | 39.3% | 29.5% | -25.6% (active) | 12.8% | 19% | 24.3% | 18.1% | 29.1% | 32.4% | 32.5% | 22% |  | 14.8% | 5.76% (active) | 8.92% (active) | 56.1% | 
15 | COc1ccccc1N1CCCSC1=Nc1ccccc1 | 99.7% | 78.4% | 101% |  | 99% | 80.2% | 98.9% | 43.7% | 63.3% | 115% | 150% | 232% | 92.9% | 105% | 92.9% | 96.6% | 99.9% | 92.5% | 95.9% | 
16 | O=c1c(Br)ccc(Br)cc1Br | -72.3% (active) | -11.6% (active) | -3.63% (active) | -89.5% (active) | 14.3% | 46.7% | 15% |  | -70.2% (active) | -32.8% (active) | -41.6% (active) |  | 86.6% |  | -24.7% (active) | 32.4% | -5.1% (active) | -76.9% (active) | -53.4% (active) | 
17 | Cc1ccc(C(C)C)c(O)c1NC(=O)OC(C)C | 107% | 114% | 106% | 108% | 93.8% | 101% |  | 91.7% | 96.6% | 92.2% |  | 77.5% | 99.4% | 105% | 85.5% | 97.6% | 92% | 99.4% | 101% | 
